Several values for one entry are separate records, joined by “and”; a condition that tells them apart may be missing. Equal values may be shown once. Records with an inconclusive call do not appear. Values without a mark were called inactive. Activity calls are given as the source filed them. The call rests on the fitted dose curve; in most records, active means well fitted curve in the direction sought with a large enough effect in the repeat runs; inconclusive means weak or mixed curves; inactive means no such curve, though single readings can be large; an effect the other way counts as inactive or inconclusive.
Assay: qHTS assay to identify small molecule antagonists of the retinoic acid receptor (RAR) signaling pathway (AID 1159552; further: nearly all actives have a fitted effect of over 50% in size)
Settings: C3RL4 RARE luciferase reporter, retinol-stimulated, 6 h; series mostly up to 92.4 µM; activity, negative = inhibition: at the top concentration
Method in brief: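 Test chemicals and DMSO controls were pin-transferred onto C3RL4 cells a day after seeding; retinol (1 uM final) followed at once. Luminescent reporter output was quantified after 6 hr of co-incubation and 30 min with detection reagent.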
On the % scale 0 is the no-effect control and ±100 the full control effect; potency means the concentration at half of the fitted maximal effect.

SMILES | activity, negative = inhibition [%] | Potency
CCCCOCC | 1.2 | 
CCc1cccc(CC)c1N(COC)C(=O)CS(=O)(=O)O | -10.2 | 
O=c1cccc[nH]1 | 1.52 | 
O=C1NCN(c2ccccc2)C12CCN(CCCC(c1ccc(F)cc1)c1ccc(F)cc1)CC2 |  | 29.8 µM (active)
CSc1ccc2c(c1)N(CCC1CCCCN1C)c1ccccc1S2 (configuration not stated) |  | 24.2 µM (active) and 29.8 µM (active)
Cc1cnccn1 | 66.2 | 
CCOC(/C=C(\C)CCC=C(C)C)OCC | -5.38 | 

Assay: qHTS assay to identify small molecule antagonists of the estrogen related receptor (ERR) signaling pathway from Tox21 library - cell viability counter screen (AID 1224834); further: nearly all actives have a fitted effect of over 30% in size
Settings: ERR reporter cells viability, CellTiter-Fluor, 17.5 h; series mostly up to 92.4 µM; viability change, negative = cytotoxic: at the top concentration
Method in brief: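 CellTiter-Fluor fluorescence, read after 30 min at 37 C, measures viability of ERR cells. Cells plated at 2,000/well and incubated 6 h before pin-tool compound addition, then exposed 17.5 hours at 37 C.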

SMILES | viability change, negative = cytotoxic | Potency
CC1(C)COCN1 | 0.946% | 
CCCCOC(=O)C(C)CC (configuration not stated) | 3.47% | 
CO[Si](CCC1CCC2OC2C1)(OC)OC (configuration not stated) | 1.64% | 
Clc1ccc(C(c2ccccc2Cl)C(Cl)Cl)cc1 (configuration not stated) | -12.8% [at 42.5 µM] | 
CC1=CCC(=O)O1 | -1.23% | 
COc1cccc(OC)c1O | 1.18% | 
C=C(C)CCCC | 0.584% | 
CCOCOCC | 2.46% | 
CCN=C1C=CC(=C(c2ccc(N(CC)CC)cc2)c2ccc(N(CC)CC)cc2)c2ccccc21 |  | 8.58 µM (active)
CCCC(=O)OCC(COC(=O)CCC)OC(=O)CCC | -1.15% | 
CCO[Si](C)(C)OCC | 0.456% | 
CS(C)(=O)=O | 3.04% | 
CCCCCCCCCCCCN(CCO)CCO |  | 68.3 µM (active)
CC(C)=CCCC(C)O (configuration not stated) | 1.63% | 
C#CC(O)CCC (configuration not stated) | 2.85% | 
C/C=C/C(=O)C1=C(C)CCCC1(C)C | 0.266% | 
CCc1cccc(CC)c1NC(=O)C(=O)O | 0.938% | 
COc1ccccc1C=O | 1.2% | 

SMILES | viability change, negative = cytotoxic | Potency
CCOC(=O)CN | 2.37% | 
Cc1cccc(C)c1NC(=O)CN1CCN(CCCC(c2ccc(F)cc2)c2ccc(F)cc2)CC1 |  | 21.1 µM (active)
O=C1OC(OC(=O)c2cccnc2Nc2cccc(C(F)(F)F)c2)c2ccccc21 (configuration not stated) | 1.72% [at 42.5 µM] | 
C=CC/C=C/C/C=C/C/C=C/C | 0.0781% | 
CCOC(OCC)C(=O)c1ccccc1 | 1.66% | 
Oc1cc2ccccc2cc1O | -1.07% | 
Cc1cccc(N(C)C)c1 | 0.236% | 
CCCCCCCC/C=C/CCCOC(C)=O | -2.05% | 
Cc1cncc(C)c1 | 1.45% | 
O=CC1CC1 | 0.752% | 
CCCCOCC | 0.493% | 
CCc1cccc(CC)c1N(COC)C(=O)CS(=O)(=O)O | -2.15% | 
O=c1cccc[nH]1 | -1.37% | 
O=C1NCN(c2ccccc2)C12CCN(CCCC(c1ccc(F)cc1)c1ccc(F)cc1)CC2 |  | 26.6 µM (active)
CSc1ccc2c(c1)N(CCC1CCCCN1C)c1ccccc1S2 (configuration not stated) |  | 43.1 µM (active) and 33.5 µM (active)
Cc1cnccn1 | -2.5% | 
CCOC(/C=C(\C)CCC=C(C)C)OCC | -1.71% | 

Reference: PubChem BioAssay (Tox21)
